D2 PAM-1: HTS Assay for Positive Allosteric Modulators of the Human D2 Dopamine Receptor: Primary Screen for Potentiators | D(2) dopamine receptor (Homo sapiens), P14416 | HEK293 T-REx D2, calcium flux, EC20 dopamine potentiation | potentiation, % at 10 µM | 340,000 compounds, 0.34% hits | AID 485347, 2010;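 active = potentiation over 3 SD above the plate norm, cut at about 30% in these data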; also: 0% is about no effect
Target sequence (P14416 whole entry, looked up): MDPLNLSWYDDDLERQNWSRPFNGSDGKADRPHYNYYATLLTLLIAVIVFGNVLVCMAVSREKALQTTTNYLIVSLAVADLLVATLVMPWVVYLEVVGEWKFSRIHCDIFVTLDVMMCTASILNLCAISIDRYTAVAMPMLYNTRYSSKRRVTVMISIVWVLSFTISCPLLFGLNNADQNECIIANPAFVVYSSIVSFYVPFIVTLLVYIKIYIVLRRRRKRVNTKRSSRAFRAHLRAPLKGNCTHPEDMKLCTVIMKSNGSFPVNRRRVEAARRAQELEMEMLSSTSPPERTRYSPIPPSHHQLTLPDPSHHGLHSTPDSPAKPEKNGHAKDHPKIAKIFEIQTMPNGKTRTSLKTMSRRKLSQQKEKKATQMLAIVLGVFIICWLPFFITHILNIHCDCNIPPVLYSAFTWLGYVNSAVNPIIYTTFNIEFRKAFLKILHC
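Cells plated with tetracycline inducer and held overnight at 30 C; calcium dye loaded 30–90 min at room temperature; baseline taken, compound added and read 180 s; EC20 dopamine then added and read 180 s.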
D2 ag-1: HTS Assay for Allosteric Agonists of the Human D2 Dopamine Receptor: Primary Screen for Agonists | D(2) dopamine receptor (Homo sapiens), P14416 | HEK293 T-REx D2 cells, calcium flux agonist mode | activation, % at 2 µM | 340,000 compounds, 0.53% hits | AID 485358, 2010;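 active = activation over 3 SD above normal in the single-dose calcium agonist read, cut at about 30% in these data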; also: 0% is about no effect
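Tetracycline-induced HEK293 Trex cells with D2 receptor force-coupled to calcium signaling, plated overnight at 30 C and loaded with no-wash calcium dye. Calcium flux read kinetically for 180 s after compound addition; responses flag agonists.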
D2 PAM-2: Beta-Arrestin HTS for Positive Allosteric Modulators of the Human D2 Dopamine Receptor: Potentiators; D(2) dopamine receptor (Homo sapiens), P14416; potentiation, % (test concentration not listed); 360,000 compounds, 0.23% hits; AID 624464, 2012; DiscoveRx D2 beta-arrestin cells, luminescence, 90 min; 100% = 57 uM dopamine signal; in the data active = potentiation above about 50%; inconclusive = mostly about 30% to 49%
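PathHunter D2 cells, attached overnight at 37 deg C, received compound in DMSO plus dopamine at EC20 (50 nM final) for 90 min at 37 deg C. Beta-arrestin recruitment was read as luminescence after 1 h with detection reagent at ambient temperature.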
D2 antagonist: HTS Assay for Allosteric Antagonists of the Human D2 Dopamine Receptor: Primary Screen for Antagonists; HEK293 TREx D2 cells, calcium flux, dopamine EC80; inhibition, % at 10 µM; 340,000 compounds, 2% hits; AID 485344, 2010; in the data active = inhibition above about 30%; inactive = below that, where a call was filed; also: 0% is about no effect
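Tetracycline-induced HEK293 T-REx cells expressing D2 force-coupled to calcium signalling were dye-loaded, exposed to compound for 180 s, then challenged with an EC80 of dopamine; calcium flux was followed kinetically for a further 180 s.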
D2 ag-2: Beta-Arrestin HTS for Positive Allosteric Modulators of the Human D2 Dopamine Receptor: Agonists | D(2) dopamine receptor (Homo sapiens), P14416 | DiscoveRx PathHunter D2 beta-arrestin, luminescence, 90 min; 100% = 57 uM dopamine signal | activation, % (concentration not given with the values) | 360,000 compounds, 0.084% hits | AID 624465, 2012; in the data active = activation above about 40%; inconclusive = between about 15% and that limit
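Agonist mode: compounds alone added to overnight-plated D2 PathHunter cells for 90 min at 37 C, with 57 uM final dopamine (EC100) defining full response. Beta-arrestin recruitment detected by chemiluminescent reagent, read after 1 h at ambient temperature.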
* = called active by the depositor; ? = inconclusive; / = no result given; ! = not confirmed by another sample. This is a sample that favours compounds with a hit; in the whole collection about 2.4% have one here.

SMILES | D2 PAM-1 | D2 ag-1 | D2 PAM-2 | D2 antagonist | D2 ag-2
COc1ccc(-n2ccn(Cc3ccccc3C)c(=O)c2=O)cc1 | 3 | 0 | / | / | /
O=C(CCN1CCCCC1)Nc1cccc(Cl)c1 | -15 | 0 | -25 | 57* | -2
CCCCN(CC)Cc1c(O)ccc2c(-c3ccccc3)cc(=O)oc12 | -26 | -1 | -35 | -10 | -3
Cc1cc(N2CCCC2)nc(N2C3CCC2CC(O)(c2ccc(F)cc2)C3)n1 (centres undefined) | -22 | 0 | / | 42* | /
C=CCN(C(=O)CNC(=O)c1ccco1)C(C(=O)NC1CCCCC1)c1ccccc1F (centres undefined) | 38* | 0 | -7 | -7 | -4
CCCOC(=O)c1cc(-c2ccc(C=O)o2)ccc1Cl | 0 | -2 | 1 | 31* | 0
CN(CC(O)CN1CCOCC1)S(=O)(=O)O (centres undefined) | 4 | 1 | -5 | 34*! | -2
CC(C)c1cnc2c(c1SCC(=O)c1ccc(Cl)cc1)c(=O)n(C)c(=O)n2C | 12 | 0 | / | / | /
COCC(C)NC(=O)CSc1nnc(-c2cccc(S(=O)(=O)N3CCCCC3)c2)o1 (centres undefined) | 3 | 2 | -2 | -12 | -4
O=C(NCc1cccs1)C(=O)NCC(c1ccco1)N1CCN(c2ccccc2)CC1 (centres undefined) | -9 | 11 | -12 | 3 | 10
O=C(c1ccc([N+](=O)[O-])cc1)N1c2ncnn2C2(CCCCC2)[C@@H]2CCCC[C@@H]21 | -4 | -2 | / | / | /
CC1CC(=O)Nc2ccccc2N1C(=O)COc1ccc2ccccc2c1 (centres undefined) | / | / | 2 | / | 2
COc1ccc(C(CNC(=O)c2ccc(NS(=O)(=O)c3ccc4c(c3)OCCO4)cc2)N(C)C)cc1 (centres undefined) | -14 | 0 | -40 | 31* | -4
Cc1nonc1NC(=O)CSc1nc(C2CCCCC2)nc2ccccc12 | 2 | -1 | -14 | 54* | -4
CCOC(=O)c1cc(C)nc(SC)c1C#N | 9 | 1 | 1 | 31* | 4
CN(Cc1ccccc1)C(=C(Cl)Cl)C(=C1NCCN1)[N+](=O)[O-] | -9 | 1 | -9 | 34* | -3
CCOc1ccc(S(=O)(=O)N(C(=O)c2ccco2)c2cc3sc(=O)oc3c3ccccc23)cc1 | 3 | 0 | 150* | -1 | ?
O=C(NCc1ccccc1CN1CCCC1)c1ccc(OCc2cscn2)cc1 | -7 | 1 | -3 | 35* | -2
Cc1ccc(S(=O)(=O)NC(=O)c2ccc(Br)o2)c(C)c1 | -2 | 0 | -15 | 31* | 0
O=C(OCc1nc2ccccc2s1)c1ccc(Br)s1 | 3 | 1 | 2 | 32* | -2
CCn1nnnc1-c1ccc(OC)c(S(=O)(=O)NCc2ccccc2)c1 | 1 | 0 | 4 | 33* | -3
COc1ccc(CCNC(=O)CSc2nc3[nH]c(=O)cc(O)c3s2)cc1 | -10 | 0 | -7 | 44* | -1
Cc1nnc2n1N=C(c1ccc(OC(F)F)cc1)C(C)S2 (centres undefined) | 3 | 1 | -5 | 56* | -2
CC(=O)N(c1ccccc1)c1nc(C)cc(C)c1C#N | -4 | 1 | -22 | 35* | -4
COc1cc2[nH]cc(C(=O)NCCc3ccccc3)c(=O)c2cc1OC | 39* | -2 | -3 | -16 | 3
SMILES | D2 PAM-1 | D2 ag-1 | D2 PAM-2 | D2 antagonist | D2 ag-2
Cc1cc(C)n(CCn2nc(C)cc2C)n1 | -1 | 1 | -10 | 41* | -1
CCOc1ccc(CNC(=O)C2CCCN(c3nc4c(C)cc(C)cc4s3)C2)cc1 (centres undefined) | 1 | 0 | / | / | /
CC(=O)c1cc(-c2ccccc2)n(CC(=O)Nc2ccc(C)cc2C)c1C | -4 | 0 | / | / | /
O=C(OCc1nnc(-c2ccc([N+](=O)[O-])cc2)o1)C1CCN(C(=O)c2ccc(F)cc2)CC1 | 6 | 0 | 2 | 35* | 11
Cc1ccc(C)c(CN2C(=O)c3ccccc3S(=O)(=O)c3ccc(C(=O)N4CCCCC4)cc32)c1 | 8 | 0 | / | / | /
Cc1ccc(NC(=O)CNCc2cccs2)c(Br)c1 | 8 | 0 | -5 | 32* | -1
CCCc1cc(=O)[nH]c(Nc2ccc(C)c(O)c2)n1 | -13 | -1 | / | / | /
Cc1ccc(CNC(=O)c2c(-c3ccc(Br)cc3)noc2C)o1 | 7 | 0 | / | / | /
CC1=CC2=NC(=O)CC(C)(C(=O)N(CC(=O)NC(C)(C)C)C3CCCC3)N2C=C1 (centres undefined) | 4 | -1 | 3 | -2 | 0
O=C(CCCn1c(=O)c2cccn2c2ccccc21)Nc1cc(C(F)(F)F)ccc1Cl | -7 | 0 | / | / | /
Nc1ccc(C(=O)N/N=C2\CCCc3c2[nH]c2ccccc32)cc1 | / | / | 4 | / | -4
Cc1ccc(NC(=O)C(C)Sc2nc(-c3ccccc3)cc(=O)[nH]2)cc1 (centres undefined) | -1 | -1 | -7 | 36* | -3
CCCCNC(=O)Cn1c(=O)cc(C)c2c(C)nn(-c3cccc(Cl)c3C)c21 | -2 | 2 | / | / | /
COc1cccc(C(=O)/C=C/Nc2ccc(S(=O)(=O)Nc3cc(OC)nc(OC)n3)cc2)c1 | -5 | 0 | -5 | -20 | -2
O=C(COC(=O)CCNS(=O)(=O)c1ccc(Cl)cc1)NCc1ccccc1 | / | / | -10 | / | -2
CCOc1ccc(C(=O)c2cn(Cc3ccc(OC)cc3)c3cc(OC)c(OC)cc3c2=O)cc1 | 8 | -2 | / | / | /
Cc1oc2ccc(O)c(CN3CCCC3)c2c1C(=O)Nc1cccc(Cl)c1C | -4 | 0 | / | / | /
O=C(O)c1cccnc1Nc1cccc(C(F)(F)F)c1 | 5 | -1 | 17 | 56* | -1
O=C(CN1C(=O)COc2ccc(S(=O)(=O)N3CCCCCC3)cc21)N1CCN(c2ccc(Cl)cc2)CC1 | 9 | -1 | / | / | /
CCCCN(Cc1ccccc1)C(=O)c1oc(=O)c2ccccc2c1-c1ccc(C)cc1 | 2 | 1 | / | / | /
COc1ccc(/C=C\C(=O)NCC(=O)N/N=C/c2cccc(OC)c2O)cc1 | -16 | 1 | -14 | -3 | -4

Screening results from PubChem BioAssay.
